Bioassay records from PubChem.
An excerpt weighted towards active compounds, which were near 10% of everything screened.
SARS PLpro yeast: SARS-CoV PLP inhibition in yeast. actives 0.19% (n = 330,000). S. cerevisiae expressing SARS-CoV PLpro, growth rescue. AID 485353. Potency, µM (titrated, usually from 32.9 µM), for inactives: at the highest dose activity, positive = growth rescue, most hits filed as activators; calls by dose curve; further: 0% is about no effect; nearly all actives have a fitted effect of over 55% in size
NS1 function inh: inhibitors of influenza NS1 protein function | Potency, µM (doses to about 46.1 µM), without a hit: at the highest dose activity, positive = more growth | AID 2326 | actives 0.4% (n = 270,000); calls by dose curve; further: actives are rising curves; nearly all actives have a fitted effect of over 50% in size
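OD600 was taken as the measure of yeast growth restored by compound in an NS1-expressing S. cerevisiae strain. Cells had been washed out of glucose medium and diluted 1:100 into galactose -URA medium, pH 6.0.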
Pf growth 48h: inhibits P. falciparum growth in the first generation, 48 h; actives 5.9% (n = 310,000); Potency, µM (titrated, usually from 28.7 µM), for inactives: top-dose activity change, negative = inhibition, most hits filed as inhibitors; P. falciparum luciferase growth in erythrocytes, 48 h; further: on the % scale 0 is the no-effect control and ±100 the full control effect
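Growth was read as firefly luciferase luminescence after a 48 h, 37 C, 5% CO2 exposure of compounds to reporter-bearing P. falciparum cultures (0.1% parasitemia, 2% hematocrit final) in Albumax-supplemented RPMI 1640.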
Pf growth 96h: inhibits malaria parasite growth, 96 h; P. falciparum luciferase reporter growth, 96 h; Potency, µM (highest dose often 28.7 µM), inactives show at the top dose activity change, negative = inhibition, most hits filed as inhibitors; actives 6.9% (n = 320,000); further: on the % scale 0 is the no-effect control and ±100 the full control effect
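Cell-based qHTS: luciferase-tagged P. falciparum in erythrocytes (2% hematocrit, 0.05% parasitemia final) incubated with compounds for 96 hours, 37 C, 5% CO2; luciferase detection reagent then added and luminescence measured.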
Numbers without * were called inactive. Unless noted, the call rests on the fitted dose curve; in most records, active means well fitted inhibition curve with a large enough effect; inconclusive means small, poorly fitted or top-dose-only effect, or another doubt; inactive means no such curve, though single readings can be large or run the other way. Potency means the concentration at half of the fitted maximal effect.

`Cc1noc(C)c1C(=O)Nc1ccc2c(c1)CCC2` gave NS1 function inh -9.2%, Pf growth 48h 24.4% and Pf growth 96h 14.7µM*.
`O=C(CCC1CCCCC1)NC1CCCCC1` gave SARS PLpro yeast 1.0%.
Screening Cc1ccc(C(=O)N2CCCC(c3nc4c(nnn4Cc4ccccc4)c(=O)[nH]3)C2)cc1 (stereo not drawn) returned SARS PLpro yeast 2.9%, NS1 function inh 5.5% and Pf growth 48h 10.4µM*.
COc1ccc(NC(=O)c2csc(C)c2)cc1OC was read as SARS PLpro yeast -2.7%, NS1 function inh -0.2%, Pf growth 48h 11.7% and Pf growth 96h 244.0%.
For O=C(Cn1nnc2ccccc21)OCC(=O)c1ccc(Cl)c(Cl)c1 the results were SARS PLpro yeast 8.3%, NS1 function inh -8.4% and Pf growth 48h inconclusive.
Cc1cccn2c(=O)c(C=O)c(N3CCSCC3)nc12 was read as SARS PLpro yeast 0.1%, NS1 function inh -0.3%, Pf growth 48h 0.2% and Pf growth 96h 13.1%.
For O=C(NC1CCCCC1)N1CCN(c2ccc(Cl)cc2)CC1 the results were SARS PLpro yeast -9.9%, NS1 function inh -35.7%, Pf growth 48h inconclusive and Pf growth 96h 1.85µM*.
COc1ccc(C2N=C(N)N=C(N)N2c2ccc(C)cc2)cc1 (stereo not drawn) was read as SARS PLpro yeast -2.0%, NS1 function inh 6.5% and Pf growth 96h 5.86µM*.
Screening CCOc1ccc(NC(=O)c2sc3nc(C)nc(N4CCOCC4)c3c2C)cc1 returned SARS PLpro yeast -14.0%, NS1 function inh 3.8%, Pf growth 48h -28.4% and Pf growth 96h -7.0%.
Screening COc1ccc(Cl)cc1NC(=O)CN(C)C(=O)Cn1cnc2c1c(=O)n(C)c(=O)n2C returned SARS PLpro yeast -2.9%, Pf growth 48h 7.1% and Pf growth 96h 22.5%.
For COc1ccc(NC2CCCN(C(=O)CCN3Cc4ccccc4C3=O)C2)cc1 (stereo not drawn) the results were SARS PLpro yeast -3.1%, NS1 function inh 1.0%, Pf growth 48h 10.0% and Pf growth 96h 8.28µM*.
Screening CCc1ccc2[nH]c3nc(SCC(=O)NCC4CCCO4)nnc3c2c1 (stereo not drawn) returned SARS PLpro yeast 1.6%, NS1 function inh 15.1%, Pf growth 48h -2.1% and Pf growth 96h 0.1%.
For CCOC(=O)N1CCC(NC(=O)c2ccc3c(c2)N=C(CC)c2ccccc2S3)CC1 the results were SARS PLpro yeast -11.2%, NS1 function inh 12.2%, Pf growth 48h inconclusive and Pf growth 96h inconclusive.
Screening COc1ccc(C2C(C#N)=C(SC)NC3=C2C(=O)CC(C)(C)C3)cc1 (stereo not drawn) returned SARS PLpro yeast -1.7%, NS1 function inh -8.0%, Pf growth 48h inconclusive and Pf growth 96h 21.5%.
Screening O=C(NCCOc1ccc(Cl)cc1)c1ccco1 returned SARS PLpro yeast -3.6%, NS1 function inh -28.3%, Pf growth 48h -3.3% and Pf growth 96h 2.08µM*.
`CCn1cc(C(=O)NCCC(C)C)c(=O)c2cc(S(=O)(=O)N3CCCCC3)ccc21` gave SARS PLpro yeast 5.3%, NS1 function inh 6.4%, Pf growth 48h inconclusive and Pf growth 96h inconclusive.
Screening Cc1cc(C(=O)NCCc2ccc(Cl)cc2)no1 returned SARS PLpro yeast -0.3%, NS1 function inh -1.8%, Pf growth 48h 6.57µM* and Pf growth 96h -18.7%.
`O=C(Cc1c(F)cccc1Cl)Nc1nccs1` gave SARS PLpro yeast 5.0%, NS1 function inh 20.6%, Pf growth 48h 5.8% and Pf growth 96h 14.7µM*.
`COc1ccc(OC)c(S(=O)(=O)N2CCCCC2C(=O)O)c1` (stereo not drawn) gave SARS PLpro yeast 0.0%, NS1 function inh 4.8% and Pf growth 96h 2.5%.
For CCC(=O)N1CCc2cc(S(=O)(=O)Nc3ccccc3C)ccc21 the results were SARS PLpro yeast 1.5%, NS1 function inh 2.8%, Pf growth 48h 1.7% and Pf growth 96h 0.928µM*.
Screening Cc1ccc(S(=O)(=O)c2nc(S(C)(=O)=O)sc2N2CCC(C(N)=O)CC2)cc1 returned SARS PLpro yeast -2.9%, NS1 function inh 1.9%, Pf growth 48h inconclusive and Pf growth 96h 8.28µM*.
For Cc1cc(C)c(NC(=S)N(CCN(C)C)Cc2cccs2)c(C)c1 the results were SARS PLpro yeast -0.4%, Pf growth 48h -26.8% and Pf growth 96h 3.29µM*.
For COc1ccccc1C(=O)NCC(c1cccs1)N1CCc2ccccc21 (stereo not drawn) the results were SARS PLpro yeast 0.5%, Pf growth 48h 11.7µM* and Pf growth 96h 3.7µM*.
Screening O=C(C[C@H]1C/C=C\CC[C@H](Cc2ccc(F)cc2)C(=O)OC[C@H]2CCCN2C1=O)N[C@@H](CO)Cc1ccccc1 returned SARS PLpro yeast -1.0%.
O=C(NNC(=S)Nc1ccc(Cl)c(Cl)c1)c1ccccn1 was read as SARS PLpro yeast -4.1%, NS1 function inh -52.4%, Pf growth 48h 2.33µM* and Pf growth 96h inconclusive.
For CCCCCCSc1ccc([C@@H]2[C@H]3C(=O)N(C)C(=O)[C@H]3[C@]3(C(=O)OC)CCCCN23)cc1 the results were SARS PLpro yeast 0.8%, Pf growth 48h 13.1µM* and Pf growth 96h 11.7µM*.
Screening CC(C)CC(=O)C1=C(O)C(=O)N(Cc2ccccc2)C1c1ccccc1 (stereo not drawn) returned SARS PLpro yeast 4.3%, NS1 function inh 10.2%, Pf growth 48h 30.2% and Pf growth 96h -11.1%.
`COc1ccc(/C=C/C(=O)CC(O)(c2ccccc2)C(F)(F)F)cc1` (stereo not drawn) gave SARS PLpro yeast -41.0%, NS1 function inh -38.6%, Pf growth 48h 13.1µM* and Pf growth 96h inconclusive.
`CCOc1cccc(-c2nn(-c3ccccc3)cc2/C=C(/C#N)C(=O)NCCCn2ccnc2)c1` gave SARS PLpro yeast -18.4%, NS1 function inh 24.0%, Pf growth 48h 2.62µM* and Pf growth 96h inconclusive.
Cc1cc(C)nc(NC(N)=NC(C)c2ccccc2)n1 (stereo not drawn) was read as SARS PLpro yeast 0.3%, NS1 function inh -9.0%, Pf growth 48h 14.7µM* and Pf growth 96h inconclusive.
`CC#CC#Cc1cccc(=O)o1` gave SARS PLpro yeast -0.8%, NS1 function inh -51.2%, Pf growth 48h 11.7µM* and Pf growth 96h 10.4µM*.
Screening Cn1cc(C(=O)N2CCc3ccccc3C2)c(=O)c2cc(S(=O)(=O)N3CCCCC3)ccc21 returned SARS PLpro yeast -11.2%, NS1 function inh 5.5%, Pf growth 48h -17.0% and Pf growth 96h 3.7µM*.
Screening CCN1C(=O)[C@@H]2[C@@H](c3ccc(-c4ccc5c(c4)OCO5)c(OC)c3)N3CCC[C@@]3(C(=O)OC)[C@@H]2C1=O returned SARS PLpro yeast 1.4%, Pf growth 48h inconclusive and Pf growth 96h inconclusive.
Screening CCOC(=O)N1CCN(S(=O)(=O)c2ccc(Br)s2)CC1 returned SARS PLpro yeast -11.0%, NS1 function inh -32.2%, Pf growth 48h -10.0% and Pf growth 96h -72.1%.
For CC(C)(C)NC(=O)Cn1cc(C#N)c2cc(Br)ccc21 the results were SARS PLpro yeast 3.9%, NS1 function inh 5.5% and Pf growth 48h 5.86µM*.
